Assay results from the supplement of paper PMC8728848.
Only a selection was taken, and the strongest signals are over-represented in it overall.

How the values were obtained:
Experiment in all cases: glycan array binding signal (z-score within array); higher = stronger binding
Details in all cases: glycan notation: IUPAC condensed, linker removed
[1] = target: Neu5Ac(a2-6)Gal(b1-4)GlcNAc(b1-2)Man(a1-3)[Gal(b1-4)GlcNAc(b1-2)Man(a1-6)]Man(b1-4)GlcNAc(b1-4)GlcNAc
How it was run: (§1)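 Arrays were curated from the Consortium for Functional Glycomics database, 3228 in total, and kept only where the protein sequence was available. Binding is expressed as a within-array Z-score. This score was averaged across arrays of the same protein sequence at different concentrations or buffers and across linkers, and negative values can be read as non-binding.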

[2] = target: Neu5Ac(a2-6)Gal(b1-4)GlcNAc(b1-2)Man(a1-6)Man(b1-4)GlcNAc(b1-4)GlcNAc
How it was run: as §1

[3] = target: Neu5Ac(a2-6)Gal(b1-4)GlcNAc(b1-2)Man(a1-6)[GlcNAc(b1-2)Man(a1-3)]Man(b1-4)GlcNAc(b1-4)GlcNAc
How it was run: as §1

[4] = target: Neu5Ac(a2-8)Neu5Ac(a2-8)Neu5Ac(a2-3)Gal(b1-4)Glc
How it was run: as §1

[5] = target: Neu5Ac(a2-8)Neu5Ac(a2-8)Neu5Ac(a2-3)[GalNAc(b1-4)]Gal(b1-4)Glc
How it was run: as §1

[6] = target: Neu5Gc(a2-3)Gal(b1-3)GlcNAc
How it was run: as §1

[7] = target: Fuc(a1-2)[Gal(a1-3)]Gal(b1-4)Glc
How it was run: as §1

[8] = target: Fuc(a1-2)[GalNAc(a1-3)]Gal
How it was run: as §1

[9] = target: Fuc(a1-2)[GalNAc(a1-3)]Gal(b1-4)Glc
How it was run: as §1

[10] = target: Fuc(a1-2)[GalNAc(a1-3)]Gal(b1-4)GlcNAc
How it was run: as §1

[11] = target: Fuc(a1-2)[GalNAc(a1-3)]Gal(b1-4)[Fuc(a1-3)]GlcNAc
How it was run: as §1

[12] = target: Fuc(a1-2)[GalNAc(a1-4)]Gal(b1-4)GlcNAc
How it was run: as §1

[13] = target: Fuc(a1-3)[Gal(b1-4)]GlcNAc(b1-2)Man(a1-3)[Fuc(a1-3)[Gal(b1-4)]GlcNAc(b1-2)Man(a1-6)]Man(b1-4)GlcNAc(b1-4)GlcNAc
How it was run: as §1

[14] = target: Fuc(a1-3)[Gal(b1-4)]GlcNAc(b1-4)Gal(b1-4)[Fuc(a1-3)]GlcNAc(b1-4)Gal(b1-4)[Fuc(a1-3)]GlcNAc
How it was run: as §1

Fuc(b1-3)GlcNAc = target: Fuc(b1-3)GlcNAc
How it was run: as §1

GlcA(b1-3)Gal = target: GlcA(b1-3)Gal
How it was run: as §1

GlcNAc(b1-6)GalNAc = target: GlcNAc(b1-6)GalNAc
How it was run: as §1

GlcNAc3Prop(b1-4)GlcNAc = target: GlcNAc3Prop(b1-4)GlcNAc
How it was run: as §1

Man(b1-4)GlcNAc = target: Man(b1-4)GlcNAc
How it was run: as §1

[15] = target: Neu5Ac(a2-3)Gal(b1-4)[Fuc(a1-3)]GlcNAc(b1-3)Gal(b1-4)[Fuc(a1-3)]GlcNAc(b1-3)Gal(b1-4)[Fuc(a1-3)]GlcNAc
How it was run: as §1

[16] = target: Neu5Ac(a2-8)Neu5Ac(a2-8)Neu5Ac
How it was run: as §1

Neu5Gc(a2-3)Gal(b1-4)Glc = target: Neu5Gc(a2-3)Gal(b1-4)Glc
How it was run: as §1

Binder	glycan array binding signal (z-score) [1]	glycan array binding signal (z-score) [2]	glycan array binding signal (z-score) [3]	glycan array binding signal (z-score) [4]	glycan array binding signal (z-score) [5]	glycan array binding signal (z-score) [6]	glycan array binding signal (z-score) [7]	glycan array binding signal (z-score) [8]	glycan array binding signal (z-score) [9]	glycan array binding signal (z-score) [10]	glycan array binding signal (z-score) [11]	glycan array binding signal (z-score) [12]	glycan array binding signal (z-score) [13]	glycan array binding signal (z-score) [14]	glycan array binding signal (z-score) (Fuc(b1-3)GlcNAc)	glycan array binding signal (z-score) (GlcA(b1-3)Gal)	glycan array binding signal (z-score) (GlcNAc(b1-6)GalNAc)	glycan array binding signal (z-score) (GlcNAc3Prop(b1-4)GlcNAc)	glycan array binding signal (z-score) (Man(b1-4)GlcNAc)	glycan array binding signal (z-score) [15]	glycan array binding signal (z-score) [16]	glycan array binding signal (z-score) (Neu5Gc(a2-3)Gal(b1-4)Glc)
SspB (Streptococcus gordonii), P16952 (protein) MKNKKEVYGFRKSKVAKTLCGAVLGTALIAFADKAVFADEVTETTSTSTVEVATTGNPATNLPEAQGEMSQVAKESQAKAGSKESALPVEVSSADLDKAVADAKSAGVKVVQDETKDKGTATTATDNAQKQDEIKSDYAKQAEEIKTTTEAYKKEVAAHQAETDKINAENKAADDKYQKDLKSHQEEVEKINTANATAKAEYEAKLAQYQKDLATVKKANEDSQQDYQNKLSAYQTELARVQKANAEAKEAYEKAVKENTAKNEALKVENEAIKQRNETAKATYEAAMKQYEADLAAIKKANEDNDADYQAKLAAYQTELARVQKANAEAKEAYDKAVKENTAKNTAIQAENEAIKQRNETAKATYDAAVKKYEADLAAVKQANATNEADYQAKLAAYQTELARVQKANADAKATYEKAVEDNKAKNAAIKAENEEIKQRNAVAKTDYEAKLAKYEADLAKYKKEFAAYTAALAEAESKKKQDGYLSEPRSQSLNFKSEPNAIRTIDSSVHQYGQQELDALVKSWGISPTNPDRKKSRAYSYFNAINSNNTYAKLVLEKDKPVDVTYTGLKNSSFNGKKISKVVYTYTLKETGFNDGTKMTMFASSDPTVTAWYNDYFTSTNINVKVKFYDEEGQLMNLTGGLVNFSSLNRGNGSGAIDKDAIESVRNFNGRYIPISGSSIKIHENNSAYADSSNAEKSLGARWNTSEWDTTSSPNNWYGAIVGEITQSEISFNMASSKSGNIWFAFNSNINAIGVPTKPVAPTAPTQPMYETEKPLEPAPVAPSYENEPTPPVKTPDQPEPSKPEEPTYETEKPLEPAPVAPSYENEPTPPVKTPDQPEPSKPEEPNYETEKPLEPAPVAPSYENEPTPPVKIPDQPEPSKPEEPTYDPLPTPPLAPTPKQLPTPPVVPTVHFHYSSLLAQPQINKEIKNEDGVDIDRTLVAKQSIVKFELKTEALTAGRPKTTSFVLVDPLPTGYKFDLDATKAASTGFDTTYDEASHTVTFKATDETLATYNADLTKPVETLHPTVVGRVLNDGATYTNNFTLTVNDAYGIKSNVVRVTTPGKPNDPDNPNNNYIKPTKVNKNKEGLNIDGKEVLAGSTNYYELTWDLDQYKGDKSSKEAIQNGFYYVDDYPEEALDVRPDLVKVADEKGNQVSGVSVQQYDSLEAAPKKVQDLLKKANITVKGAFQLFSADNPEEFYKQYVATGTSLVITDPMTVKSEFGKTGGKYENKAYQIDFGNGYATEVVVNNVPKITPKKDVTVSLDPTSENLDGQTVQLYQTFNYRLIGGLIPQNHSEELEDYSFVDDYDQAGDQYTGNYKTFSSLNLTMKDGSVIKAGTDLTSQTTAETDATNGIVTVRFKEDFLQKISLDSPFQAETYLQMRRIAIGTFENTYVNTVNKVAYASNTVRTTTPIPRTPDKPTPIPTPKPKDPDKPETPKEPKVPSPKVEDPSAPIPVSVGKELTTLPKTGTNDATYMPYLGLAALVGFLGLGLAKRKED	3.2	1.36	0.081	2.25	2.4	0.179	–	–	–	–	–	–	–	–	–	–	–	–	–	–	–	–
GH98CBM (Clostridium perfringens) (protein) EVYALEESRDVYLSDLDWLNATHGDDTKSKIVQKNHPFTPGNNNQSTKISLKMEDGSISEFEKGLGTIAGSPSTITYDISGAGVTKFFSYLGIDRSANPINEQYAKVDKIEVVVDGKVIYSTINQFPNGLTYETPAIKVDLNIPENAKRLQLKSYAGEKTWGDEVVYADAKFTAKGDFVN	–	–	–	–	–	–	2.19	4.81	6.66	8.52	5.47	-0.209	0.041	-0.235	0.118	-0.196	-0.22	-0.189	-0.183	-0.233	-0.247	-0.107
